Screening results from PubChem.
This is a sample that favours compounds with a hit; in the whole collection about 7% have one here.
IL-1B inflam inh: inflammasome signaling inhibition, IL-1 beta readout; THP-1 LPS/ATP IL-1B secretion, AlphaLISA, 16 h; active compounds read low; activity change, % at 57.5 µM; 360,000 compounds, 4.7% hits; AID 743279; in the data active = activity change below about -50%; inconclusive = mostly about -30% to -49%
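THP-1 cells pretreated 1 hr with compounds (up to 57.5 uM final), then stimulated with LPS (250 ng/mL final) plus ATP (1.25 mM final); secreted IL-1B measured by AlphaLISA after 16 hr, decreased signal indicating inhibition.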
DRD3 agonist: activates the human D3 dopamine receptor. P35462. D3R DiscoveRx beta-arrestin cells, luminescence, 90 min. max activation, %. 410,000 compounds, 0.58% hits. AID 652048; in the data active = max activation above about 30%
Target sequence (P35462 whole entry, looked up): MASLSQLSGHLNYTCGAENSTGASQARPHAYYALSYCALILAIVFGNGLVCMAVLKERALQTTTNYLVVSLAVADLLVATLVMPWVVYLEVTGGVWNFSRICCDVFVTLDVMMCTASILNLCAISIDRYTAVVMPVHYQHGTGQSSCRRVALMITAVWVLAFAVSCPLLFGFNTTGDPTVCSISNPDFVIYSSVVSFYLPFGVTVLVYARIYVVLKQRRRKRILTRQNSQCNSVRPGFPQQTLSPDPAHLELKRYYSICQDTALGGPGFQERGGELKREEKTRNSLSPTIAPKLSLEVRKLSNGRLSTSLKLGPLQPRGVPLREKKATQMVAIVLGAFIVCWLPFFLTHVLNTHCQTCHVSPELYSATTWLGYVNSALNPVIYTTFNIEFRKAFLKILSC
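Agonist-mode cell screen: cells plated at 1500/well and incubated overnight at 37 °C, then exposed to library compounds for 90 min at 37 °C. Detection reagent was added for 30–60 min at room temperature, and luminescence was read.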
ATXN2 expr inh: reduces ATXN2 reporter expression in HEK-293 cells | HEK-293 ATXN2-luciferase reporter, luminescence, 24 h | Potency, µM (doses to about 57 µM), hits mostly inhibitors | 360,000 compounds, 0.72% hits; note: nearly all actives have a fitted effect of over 55% in size
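ATXN2-luciferase reporter cells (luciferase flanked by upstream and downstream ATXN2 gene portions) were treated 24 h at 37 °C with compounds at up to 57 uM. SteadyGlo luminescence gave expression; GF-AFC fluorescence gave viability.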
D3 antag: blocks the human D3 dopamine receptor. P35462. D3R cells, DiscoveRx beta-arrestin luminescence, antagonist mode; active compounds read low. max response, negative = inhibition, %. 360,000 compounds, 2.5% hits. AID 652054; in the data active = max response below about -50%; inconclusive = no clear call, values can overlap the other calls
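Cells expressing the human receptor were seeded at 1500 cells/well, incubated overnight at 37 degrees C in 5% CO2, then exposed to library compounds with dopamine controls for 90 minutes at 37 degrees C before luminescent detection.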
a7 integrin act: activators of alpha7 integrin expression for muscular dystrophy; AID 624291; 350,000 compounds, 0.064% hits; alpha7betagal myoblasts, beta-gal FDG fluorescence, 48 h; Potency, µM (top dose mostly 38.3 µM), most hits filed as activators; note: nearly all actives have a fitted effect of over 60% in size
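alpha7betagal+/- myoblasts (passage 13, 250/well) treated 48 h at 37C with compounds at 1:260 dilution of DMSO stock. Lysed, then beta-galactosidase activity read as FDG fluorescence (ex 480/em 540) after 30 min, with pre-read for autofluorescence.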
ATXN viability: cell viability loss in ATXN counter-screen. S2 cells (HEK-293 line with an ATXN2-luciferase reporter) viability, CellTiter-Fluor protease fluorescence, 24 h. Potency, µM (highest dose often 56.7 µM), most hits filed as cytotoxic. 400,000 compounds, 0.49% hits. AID 651635; note: nearly all actives have a fitted effect of over 40% in size
Hits are given with their value; - = inactive; ? = inconclusive; . = no result shown; ! = not confirmed by another sample. Unless noted, calls come from the whole dose curve; as a rule, active = well fitted curve in the direction sought with a large enough effect; inconclusive = small, poorly fitted or top-dose-only effect, or another doubt; inactive = no such curve, though single readings can be large; an effect the other way counts as inactive or inconclusive.

SMILES | IL-1B inflam inh | DRD3 agonist | ATXN2 expr inh | D3 antag | a7 integrin act | ATXN viability
CC1(C)CC2CC(C)(CN2c2ncnc3ccccc23)C1 (stereo not drawn) | -82 | - | ? | - | - | ?
CNC(=O)COc1ccccc1C(=O)Nc1ccc2c(c1)oc1ccccc12 | -69 | - | ? | - | - | -
CC1=C(C(=O)N2CCCCCC2)CC(CC(=O)NCC2CCCCC2)C(=O)N1Cc1ccc(F)cc1 (stereo not drawn) | - | - | - | -64.3 | . | ?
CS(=O)(=O)N1N=C(c2cccs2)CC1c1ccco1 (stereo not drawn) | - | - | - | - | - | ?
NC(=S)NN=C(c1ccc(F)cc1)C1CC1 | -86.1 | - | - | - | - | ?
CCN1CCCC1CN(Cc1cc2cc(C)ccc2[nH]c1=O)C(=O)Nc1ccccc1OC (stereo not drawn) | - | - | - | - | - | -
CCOC(=O)c1[nH]c(Cc2[nH]c(C(=O)OCC)c(C)c2CCC(=O)OC)c(CCC(=O)OC)c1C | - | - | - | - | - | -
Nc1nc(CN2CCN(c3ccccc3F)CC2)nc(Nc2ccc3c(c2)OCCO3)n1 | - | - | - | ? | - | -
COc1ccc([C@H]2/C=C\CN(S(=O)(=O)/C=C/c3ccccc3)[C@@H](C)C(=O)N2Cc2ccc(F)cc2)cc1 | - | 40 | - | - | - | -
O=Cc1ccc(O)c2ncccc12 | -98 | - | 3.5µM | -83 | - | .
O=C1c2ccccc2C(=O)N1C(CO)C(O)c1ccc([N+](=O)[O-])cc1 (stereo not drawn) | - | - | - | - | - | -
O=C(Nc1cc(C(F)(F)F)ccc1N1CCOCC1)C1CC1 | - | - | - | - | - | -
O=C1/C(=C/c2ccc(O)cc2)COc2ccccc21 | -104 | - | - | - | - | -
Nc1nc(Nc2ccccc2)nc2ccccc12 | -113 | - | - | - | - | -
Cc1ccc(S(=O)(=O)N2CCCOC2CNC(=O)C(=O)NCCc2c[nH]c3ccccc23)cc1 (stereo not drawn) | -60 | - | - | - | - | -
Cc1ccccc1CN1CCN(C/C=C/c2ccccc2)CC1 | - | - | - | -192 | - | -
CC(C)c1onc(C(=O)N2CCCCC2)c1[N+](=O)[O-] | -65 | - | - | - | - | ?
COc1ccc(N2CCN(S(=O)(=O)c3cc4c(cc3C)NC(=O)CO4)CC2)cc1 | - | - | - | - | - | -
COCCOc1cc(Nc2nnc(C(F)(F)F)s2)c(Cl)cc1Cl | - | - | - | -64 | - | -
O=[N+]([O-])c1cccc(/C=C/c2ccncc2)c1 | ? | - | - | - | - | -
Cc1ccc(NC(=O)CSc2cccc[n+]2[O-])c([N+](=O)[O-])c1 | - | - | - | - | - | -
COc1ccc(NC(=O)CCCS(=O)(=O)c2nc(-c3ccc(OC)c(OC)c3)cc(C(F)(F)F)n2)cc1OC | . | - | . | . | . | .
Cc1[nH]c2ccccc2c1C(C#N)(C#N)C1C(=O)c2ccccc2C1=O | - | - | - | -88.8 | - | -
Cc1ccc(C(=O)N2CCc3cc(CNC(=O)CCc4ccccc4)ccc32)cc1 | . | - | . | . | . | .
O=C(COC(=O)/C=C/C(=O)OCC(=O)Nc1ccccc1F)Nc1ccccc1F | -82 | - | . | - | - | ?
SMILES | IL-1B inflam inh | DRD3 agonist | ATXN2 expr inh | D3 antag | a7 integrin act | ATXN viability
OC(CSc1ccccc1)CN1CCN(c2ccc(Cl)cc2)CC1 (stereo not drawn) | ? | - | - | -86 | - | -
COc1ccc(/C=C/CN2CCN(Cc3ccc(F)cc3)C(CCO)C2)cc1 (stereo not drawn) | -55 | - | - | - | - | -
COc1ccccc1N1CCN(C2CCN(S(=O)(=O)c3ccc4ccccc4c3)CC2)CC1 | -62.4 | - | - | -54.0 | - | -
Nc1nc(SCc2ccccc2)cc(SCc2ccccc2)n1 | - | - | - | - | - | -
c1ccc2c(c1)CCN(c1nc3cc4c(cc3s1)OCCO4)C2 | -58 | - | - | - | - | -
CCCCN1C2CCCC1CC(NC(=O)c1ccccc1Cl)C2 (stereo not drawn) | - | - | - | - | - | -
O=C(c1cc(-c2ccc(Cl)cc2Cl)on1)N1CCCC1 | -64.0 | - | - | - | - | -
Cc1ccc(OC(F)F)c(NC(=O)Nc2cccc(C(F)(F)F)c2)c1 | -99 | - | ? | - | - | ?
CC(=NNC(=S)Nc1ccccc1)c1ccccn1 | ? | - | . | - | - | ?
CCOC(=O)C(=CNc1cc(C(F)(F)F)ccc1N1CCOCC1)C(=O)OCC | -53 | - | . | - | - | -
COc1ccc(OC)c(-c2nc(C(=O)NCCCN3CCOCC3)cc3c2[nH]c2ccccc23)c1 | - | - | - | - | - | -
COc1cc(OC)c(CN2CCC(Cc3ccccc3)CC2)cc1Br | -57.5 | - | . | ? | - | ?
COc1ccc2oc(=O)c(-c3csc(-c4ccc(Br)cc4)n3)cc2c1 | . | - | - | . | . | -
Cc1ccc(/C=C2\SC(=O)N(CCNC(=O)C3CSC4(C)CCC(=O)N34)C2=O)cc1 (stereo not drawn) | ? | - | - | - | - | ?
O=C(c1ccco1)N1CCN(C/C=C/c2ccccc2)CC1 | - | - | - | -109 | - | -
Cc1cc(C)n(-c2ccc(C(=O)Nc3ccc(C)c(S(=O)(=O)N4CCOCC4)c3)cc2)n1 | -88 | - | ? | - | - | .
Cc1ccc2oc(=O)n(Cc3ccccc3OC(C)C)c2c1 | - | - | - | - | - | -
COc1ccc(OC)c(NC(=O)COC(=O)CCS(=O)(=O)c2ccc(Cl)cc2)c1 | - | - | - | - | - | -
